Data reported in ChEMBL document CHEMBL3988442, “University of Dundee, Small-Polar-MMV Screening Library” (2021).

These compounds were tested against AMP-activated protein kinase, AMPK (Homo sapiens) (UniProt P54646+O43741+P54619+Q9UGJ0+Q9Y478+Q13131+Q9UGI9) (assay: AMP-dependent Kinase enzyme assay. An in vitro enzyme assay that detects ADP turnover that is directly proportional to AMPK activity. This uses naive AMPK that is activated during the assay with MK-8722). Details: 30 µM.
Assay type: functional
Design: scale not given: direction of the effect not stated beside the values

| Compound | Percent Effect [%] |
| --- | --- |
| Cc1ccc(CNC(=O)c2ccc(=O)n(C)n2)c(OC2CCCC2)c1 | 12.3 |
| Cc1cnn(C2CN(CCOc3ccc(C#N)cc3)C2)c1 | 5.88 |
| COc1cccc([C@@]2(O)CC[C@@H]3CN(C(=O)c4c[nH]nc4C)C[C@@H]32)c1 | 10.8 |
| CCC[C@H]1CN(S(=O)(=O)N(C)Cc2ccccc2)C[C@@H]1N | -0.364 |
| CC(C)c1nc(CSc2nnc(-c3cccs3)n2CC(N)=O)no1 | -6.28 |
| O=C1CC2(CCCC2)CC(=O)N1CCn1cnnc1 | 5.88 |
| CCSCCn1cc(-c2ncc[nH]2)nn1 | -2.81 |
| O=C(Nc1ccc2c(c1)C(=O)NC2=O)c1cccs1 | 16.2 |
| CCCNC(=O)CNC(=O)CC1CCCc2cc(OC)ccc21 (stereo not given) | -4.21 |
| O=C(NCC1CCS(=O)(=O)C1)N(Cc1ccncc1)C1CC1 (stereo not given) | -5.47 |
| O=C(CCn1cccn1)NCCOc1ccc2c(c1)OCO2 | -5.16 |
| CN(Cc1cnc(N)nc1)C(=O)C1CCN(C(=O)C2CCCC2)CC1 | -0.173 |
| COc1ccc(C2(C(=O)N3CC(c4cccnc4)C3)CC2(C)C)cc1 (stereo not given) | -5.88 |
| CNc1ncc(C(=O)N2CCCC(CO)(CCCOC)C2)cn1 (stereo not given) | 5.91 |
| Cc1ncc(CC(=O)N2CCCCC2CCN2CCCC2)c(=O)[nH]1 (stereo not given) | 0.508 |
| Cc1nn(C)c(Cl)c1C(=O)NCC1(C(N)=O)CCOCC1 | -1.15 |
| CCN(CC)C(=O)N1CCOCC1c1c(C)nn(C)c1C (stereo not given) | 2.79 |
| COCC1(C(=O)N[C@H]2CN(c3ccnc(C)c3)C[C@@H]2C2CC2)CCC1 | -1.57 |
| Cc1nc(CNC(=O)c2cc(COc3ccccc3)[nH]n2)n[nH]1 | 7.31 |
| COc1cc(NCCCSc2nnc(C)s2)ncn1 | 13.7 |

| Compound | Percent Effect [%] |
| --- | --- |
| O=C(NCC(O)c1ccc(F)cc1)C1CCN(C2CCCCC2)CC1 (stereo not given) | -8.77 |
| CC(C)c1nnc(CN2CC(n3cccn3)Cc3ccccc32)o1 (stereo not given) | -5.15 |
| N#Cc1ccc(SCCC(=O)Nc2ccc(CC(N)=O)cc2)cc1 | 0.314 |
| Cc1cc(C(=O)Nc2ccc(OCCN3CCN(C)CC3)cc2)[nH]n1 | 14.7 |
| COc1ccc(Br)c(NC(=O)NCc2cnn(C)c2)c1 | -1.99 |
| CCCC1(CO)CCCN(C(=O)CNC(C)=O)C1 (stereo not given) | -1.86 |
| Cc1cc(C)n(CC2CCN(CC(O)COc3ccccc3)CC2)n1 (stereo not given) | 2.9 |
| NC(=O)c1ccc(NC2CCOC3(CCCC3)C2)nn1 (stereo not given) | 0.506 |
| CCOc1cc(NC(=O)N2CCOC3(CCC3)C2)ccc1C | -1.23 |
| COC(=O)C1(NCC(=O)Nc2cc(C)ccc2OC)CCCCC1 | -3.05 |
| CN(C(=O)c1ccncc1)c1nnc(C2CCOC2)s1 (stereo not given) | 12.1 |
| NC(=O)CN1CCC(c2noc3cc(F)ccc23)CC1 | 12.7 |
| CCc1onc(C)c1C(=O)N1CCN(c2ncc3c(n2)CCOC3)CC1 | 13 |
| CCc1cccc(OCCCN(C)C(=O)CN2CCNC2=O)c1 | 5.57 |
| CS(=O)(=O)c1ccc(CNC(=O)NCc2cc[nH]n2)cc1 | -5.06 |
| COCCOCC1CCN(C(=O)c2ccc3[nH]cnc3c2)C1 (stereo not given) | -11.9 |
| CN1CCCC1c1ccnc2nccn12 (stereo not given) | 6.44 |
| CC1CN(C)CCN1C(=O)c1cccn1Cc1cccs1 (stereo not given) | 3.93 |
| O=C(Nc1ccccc1F)NC1(CO)CCOCC1 | -1.57 |
| Cc1nnc(CN(Cc2ccco2)Cc2cccc3c2OCO3)n1C | -4.86 |
